Measurements as given in PubChem BioAssay (EPA / NIEHS).
Calls of active or inactive are those of the source. Rule for the calls: active = hit-call score of the fitted dose curve at least 0.9, where 1 is the maximum; inactive = score below 0.9.

Experiments:
[1] = APR_HepG2_P-H2AX_72hr: Apredica 72-hour HepG2 Assay for H2AX Phosphorylation (AID 2282916); settings: imaging, actives raise or lower the signal;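 note: phospho-histone H2A.x immunostain intensity per cell marking DNA damage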
In short: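 Phospho-H2A.x imaging endpoint in HepG2 after 72 hr compound exposure (0.39–200 uM, duplicate wells). Activity derived by bidirectional curve fitting with DMSO as baseline.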

[2] = APR_HepG2_MitoMembPot_72hr: Apredica 72-hour HepG2 Assay for Mitochondrial Membrane Potential (AID 2282917); settings: imaging, actives raise or lower the signal
In short: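 HepG2 cells dosed 72 hr with compound at 0.39–200 uM in duplicate, 0.5% v/v DMSO final. Mitochondria stained with 250 nM MitoTracker Red CMXRos for 30 min before formaldehyde fixation, imaged by high-content fluorescence; bidirectional fit versus DMSO.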

[3] = APR_HepG2_MitoticArrest_72hr: Apredica 72-hour HepG2 Assay for Mitotic Arrest (AID 2282918); settings: high-content imaging, actives raise or lower the signal
In short: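 Mitotic arrest in HepG2 is scored from phospho-histone H3 staining after 72 hr dosing across 0.39–200 uM, with DMSO at 0.5% v/v. Nuclei are identified by Hoechst 33342 and fluorescence intensity is quantified per cell.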

[4] = APR_HepG2_MicrotubuleCSK_72hr: Apredica 72-hour HepG2 Assay for Microtubule CSK Stabilty (AID 2282919); settings: HepG2 microtubule cytoskeleton, high-content imaging, actives raise or lower the signal
In short: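 HepG2, 72 hr cmpd exposure, 0.39–200 uM (10 pts, duplicate), 0.5% DMSO. 3.7% formaldehyde fix, 0.5% Triton perm, anti-alpha-tubulin/Cy5 plus Hoechst. HCS fluorescence intensity; bidirectional fit vs DMSO baseline; taxol as positive control.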

[5] = APR_HepG2_P-H2AX_24hr: Apredica 24-hour HepG2 Assay for H2AX Phosphorylation (AID 2282920); settings: high-content imaging, actives raise or lower the signal
In short: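 Signal comes from a FITC-labeled secondary detecting phospho-histone H2A.x in fixed HepG2 cells, quantified by automated imaging at 20x. Dosing ran 24 hr across 0.39–200 uM with 0.5% v/v DMSO.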

[6] = APR_HepG2_StressKinase_72hr: Apredica 72-hour HepG2 Assay for Stress Kinase (AID 2282921); settings: HepG2 stress kinase (phospho-c-Jun) imaging, actives raise or lower the signal
In short: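 Stress kinase signal reflects nuclear phospho-c-Jun staining in fixed, permeabilized cells exposed 72 h to compound at 0.39–200 uM; DMSO-normalized, fitted for increases or decreases.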

[7] = APR_HepG2_StressKinase_24hr: Apredica 24-hour HepG2 Assay for Stress Kinase (AID 2282922); settings: HepG2 stress kinase (phospho-c-Jun) imaging, actives raise or lower the signal
In short: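 Read-out: phospho-c-Jun immunofluorescence (Cy3 secondary) quantified by high-content imaging at 20x, nuclei defined by Hoechst 33342. Human HepG2 liver cells dosed 24 hr, 0.39–200 uM, DMSO 0.5% v/v; gain or loss of signal fitted relative to DMSO.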

[8] = APR_HepG2_p53Act_72hr: Apredica 72-hour HepG2 Assay for p53 Activation (AID 2282923); settings: high-content imaging, actives raise or lower the signal;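 note: average cellular p53 protein immunofluorescence intensity in HepG2 cells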
In short: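 Fixed-cell p53 staining (sheep primary, Cy5 secondary) measured by fluorescence imaging following 72 hr treatment at 0.39–200 uM in 0.5% DMSO; DMSO served as negative control and baseline.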

[9] = APR_HepG2_MitoMass_72hr: Apredica 72-hour HepG2 Assay for Mitochondrial Mass (AID 2282924); settings: high-content imaging, actives raise or lower the signal;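 note: MitoTracker Red CMXRos stain intensity per cell imaged as mitochondrial mass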
In short: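 Read-out: MitoTracker Red fluorescence intensity from automated imaging (20x, six fields per well) in human HepG2 liver cells. Dosing ran 72 hr, 0.39–200 uM, 0.5% DMSO; bidirectional curve fitting versus DMSO baseline.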

[10] = APR_HepG2_NuclearSize_72hr: Apredica 72-hour HepG2 Assay for Nuclear Size (AID 2282925); settings: high-content imaging, actives raise or lower the signal
In short: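 Read-out: nuclear diameter from Hoechst 33342 images (ArrayScan, 20x, six fields/well), via cell-cycle image analysis. HepG2 were dosed 0.39–200 uM for 72 hr in 0.5% DMSO. Bidirectional fit relative to DMSO.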

Measured: AC50

CCCCCCCCCCCCc1ccccc1
inactive: all assays above

CC(=O)OCCC(C)C
inactive: all assays above

CNS(=O)(=O)c1cc(C(=O)N2CCC(CCN3C4CCC3CC(n3c(C)nc5ccccc53)C4)(c3cccc(F)c3)CC2)c(Cl)cc1F (centres undefined)
active: [1] 11.1 µM | [3] 10.3 µM | [4] 65.2 µM | [5] 52.9 µM | [7] 54.4 µM
inactive: [2] | [6] | [8] | [9] | [10]

C=CC(=C)CCC=C(C)C
inactive: all assays above

CN(C)c1ccc(Cc2ccc(N(C)C)cc2)cc1
active: [3] 30.7 µM | [4] 37.4 µM
inactive: all other assays above

CCCCCCc1ccc(O)cc1O
active: [3] 33.7 µM | [5] 101 µM | [7] 158 µM
inactive: all other assays above

CCC(C)(C)C(=O)O[C@H]1C[C@@H](C)C=C2C=C[C@H](C)[C@H](CC[C@@H]3C[C@@H](O)CC(=O)O3)[C@H]21
active: [1] 58.8 µM | [3] 2.62 µM | [5] 73.8 µM | [6] 100 µM | [7] 115 µM | [8] 29.6 µM | [9] 0.559 µM
inactive: [2] | [4] | [10]

CC[C@H](C)C(=O)O[C@H]1C[C@@H](C)C=C2C=C[C@H](C)[C@H](CC[C@@H]3C[C@@H](O)CC(=O)O3)[C@H]21
active: [1] 5.29 µM | [3] 4.53 µM | [5] 2.46 µM | [8] 3.64 µM | [9] 131 µM
inactive: [2] | [4] | [6] | [7] | [10]

CCNc1ccccc1
inactive: all assays above

COc1cccc(-c2ccc(/C=C\CN3CCCCCC3)cc2Cl)c1
active: [1] 22.5 µM | [3] 17.6 µM | [5] 48.9 µM | [6] 32.3 µM | [7] 69.3 µM | [8] 22.5 µM | [10] 62 µM
inactive: [2] | [4] | [9]

CC(C)c1cccc(C(C)C)c1N1C(=O)c2ccc(O)cc2C1=O
inactive: [2] | [9] | [10]
active: [1] 6.16 µM | [3] 6.04 µM | [4] 14.8 µM | [5] 44 µM | [6] 6.1 µM | [7] 8.52 µM | [8] 3.01 µM

Cc1ccc(N)cc1O
active: [2] 1.02 µM
not listed: [7]
inactive: all other assays above

Oc1ccc2c(c1)-c1ccccc1C2
active: [1] 89 µM | [2] 106 µM | [3] 80.3 µM | [5] 117 µM | [8] 47.7 µM
inactive: [4] | [6] | [7] | [9] | [10]

O=c1n(CC2CO2)c(=O)n(CC2CO2)c(=O)n1CC1CO1 (centres undefined)
inactive: [2] | [4] | [6] | [10]
active: [1] 15.2 µM | [3] 15.8 µM | [5] 17.8 µM | [7] 31.6 µM | [8] 5.06 µM | [9] 50 µM

CC(=O)c1ccc2c(c1)[C@H](NC(=O)c1ccc(F)cc1)[C@@H](O)C(C)(C)O2
inactive: all assays above

O=C1OC(=O)C2C3C=CC(C3)C12 (centres undefined)
inactive: all assays above

O=C(O)c1cccc(Oc2ccccc2)c1
inactive: all assays above

O=C(O)c1cc(N=Nc2ccc(S(=O)(=O)Nc3ccccn3)cc2)ccc1O
active: [2] 88.8 µM
inactive: all other assays above

CCOC(=O)c1ccc(C2CCC(NC[C@H](O)COc3ccc(O)c(NS(C)(=O)=O)c3)CC2)cc1 (some centres undefined)
active: [1] 14 µM | [3] 20.3 µM | [4] 41.9 µM | [5] 40 µM | [7] 28.3 µM | [8] 14.5 µM | [10] 22.7 µM
inactive: [2] | [6] | [9]

O=C(OC[C@H]1O[C@@H](OC(=O)c2cc(O)c(O)c(OC(=O)c3cc(O)c(O)c(O)c3)c2)[C@H](OC(=O)c2cc(O)c(O)c(OC(=O)c3cc(O)c(O)c(O)c3)c2)[C@@H](OC(=O)c2cc(O)c(O)c(OC(=O)c3cc(O)c(O)c(O)c3)c2)[C@@H]1OC(=O)c1cc(O)c(O)c(OC(=O)c2cc(O)c(O)c(O)c2)c1)c1cc(O)c(O)c(OC(=O)c2cc(O)c(O)c(O)c2)c1
active: [2] 15.1 µM | [8] 23.2 µM | [9] 14.5 µM | [10] 18.7 µM
inactive: all other assays above
